The target of assay [1] is Myc proto-oncogene protein (Homo sapiens) (UniProt P01106). The assay is described as follows: ATG_Myc_CIS: Attagene CIS-FACTORIAL HepG2 Assay for human Myelocytomatosis (Myc) Proto-Oncogene Transcription Factor (AID 2282990). As to conditions: HepG2, Attagene cis-reporter transcription factor activity; actives raise or lower the signal. The gist of the method: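 HepG2, transient MRTU transfection (cis promoters, endogenous TFs); 24 h dosing; TriZol RNA → oligo(dT) RT → PCR → 6-FAM primer extension → HpaI cut → CE. Bidirectional fit vs DMSO.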

Assay [2] is described as follows: ATG_NF_kB_CIS: Attagene CIS-FACTORIAL HepG2 Assay for human Nuclear Factor Kappa B (NF-kB) (AID 2282991). To be noted: HepG2 Attagene cis-factorial NF-kB reporter mRNA; actives raise or lower the signal. The gist of the method: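 HepG2 cells transfected with cis-promoter-driven reporter units, so endogenous transcription factor activity is measured. Reporter mRNA quantified 24 h after dosing by RT-PCR and capillary electrophoresis, with bidirectional fitting against DMSO.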

A short description of assay [3]: ATG_NRF2_ARE_CIS: Attagene CIS-FACTORIAL HepG2 Assay for human Nuclear Factor Erythroid 2 Related Factor 2 (NFR2) response to Antioxidant Response Elements (ARE) (AID 2282992).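 For AC50: reporter mRNA level measured by RT-PCR and capillary electrophoresis fluorescence.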 As to conditions: HepG2 Attagene ARE/NRF2 reporter, transcription factor activity; actives raise or lower the signal. The gist of the method: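 Fluorescence intensity of reporter-specific cDNA fragments, separated by capillary electrophoresis, reflects mRNA induction in transfected HepG2 cells at 24 h. Activity is fitted bidirectionally, DMSO serving as baseline.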

Assay [4] in a line: ATG_Oct_MLP_CIS: Attagene CIS-FACTORIAL HepG2 Assay for human Octamer-Binding Transcription Factor (Oct) (AID 2282993). To be noted: HepG2 Attagene cis-factorial Oct reporter, mRNA; actives raise or lower the signal. The gist of the method: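 Multiplexed cis-reporter assay in human liver HepG2 cells, 24 h incubation. Reporter RNA amplified and labelled, then resolved by capillary electrophoresis; DMSO serves as negative control and baseline.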

The target in assay [5] is Cellular tumor antigen p53 (Homo sapiens) (UniProt P04637). Description: ATG_p53_CIS: Attagene CIS-FACTORIAL HepG2 Assay for human p53 Transcription Factor (AID 2282994). As to conditions: HepG2 p53 cis-element reporter, Attagene mRNA; actives raise or lower the signal. The gist of the method:
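Transiently transfected HepG2 (multiple cis reporter transcription units); exposure 24 h; reporter RNA via RT-PCR, 6-FAM extension, 2 h HpaI digest at 37 C, CE detection; DMSO baseline.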

Assay [6] deals with human Peroxisome Proliferator-activated Receptor alpha (PPARa), PPARA (gene 5465) (UniProt Q07869). Description: ATG_PPARa_TRANS: Attagene TRANS-FACTORIAL HepG2 Assay for human Peroxisome Proliferator-activated Receptor alpha (PPARa) (AID 2283001; active = hit-call score of the fitted dose curve at least 0.9, where 1 is the maximum). The gist of the method: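 Transfected HepG2 cells treated with test chemical for 24 h. RNA isolated, reverse-transcribed with oligo(dT), PCR-amplified, FAM-labelled and HpaI-digested. Fragments sized by capillary electrophoresis; gain-of-signal fit relative to DMSO.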

Assay [7] has as its target Retinoic acid receptor alpha (Homo sapiens) (UniProt P10276). The assay is described as follows: ATG_RARa_TRANS: Attagene TRANS-FACTORIAL HepG2 Assay for human Retinoic Acid Receptor alpha (RARa) (AID 2283005; active = hit-call score of the fitted dose curve at least 0.9, where 1 is the maximum). The gist of the method:
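Reporter transcripts, measured by RT-PCR with fluorescent labeling and capillary electrophoresis after 24 h dosing, reflect activity of an exogenous human RARa–GAL4 fusion in transiently transfected HepG2. Fitted for increase relative to DMSO.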

Assay [8] deals with Peroxisome proliferator-activated receptor gamma (Homo sapiens) (UniProt P37231). The assay is described as follows: ATG_PPARg_TRANS: Attagene TRANS-FACTORIAL HepG2 Assay for human Peroxisome Proliferator-activated Receptor-gamma (PPARg) (AID 2283007; active = hit-call score of the fitted dose curve at least 0.9, where 1 is the maximum). The gist of the method:
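HepG2 cells are transiently transfected with GAL4-UAS reporter units driven by chimeric NR-Gal4 fusions and dosed for 24 h. Reporter mRNA is quantified by RT-PCR, 6-FAM labelling, HpaI digestion and capillary electrophoresis. Induction is scored against DMSO.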

Assay [9] addresses Nuclear receptor subfamily 1 group I member 2 (Homo sapiens) (UniProt O75469). The assay is described as follows: ATG_PXR_TRANS: Attagene TRANS-FACTORIAL HepG2 Assay for human Pregnane X Receptor (PXR) (AID 2283008; active = hit-call score of the fitted dose curve at least 0.9, where 1 is the maximum). The gist of the method: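 Transient HepG2 transfectants carrying multiplexed reporter transcription units; PXR activity read through a Gal4 chimera. 24 h exposure. RT-PCR/CE fluorescence; upward curve fit referenced to DMSO.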

Assay [10] addresses human Peroxisome Proliferator-activated Receptor delta (PPARd), PPARD (gene 5467) (UniProt Q03181). The assay is described as follows: ATG_PPARd_TRANS: Attagene TRANS-FACTORIAL HepG2 Assay for human Peroxisome Proliferator-activated Receptor delta (PPARd) (AID 2283002; active = hit-call score of the fitted dose curve at least 0.9, where 1 is the maximum). The gist of the method: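 Transient HepG2 transfection (multiple GAL4-UAS RTUs, chimeric receptor-Gal4); 24 h dosing; total RNA → oligo(dT) RT → PCR → 6-FAM primer extension → HpaI cut → CE. Positive direction vs DMSO.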

Assay [11] addresses human RAR-related Orphan Receptor gamma (RORg), RORC (gene 6097) (UniProt P51449). The assay is described as follows: ATG_RORg_TRANS: Attagene TRANS-FACTORIAL HepG2 Assay for human RAR-related Orphan Receptor gamma (RORg) (AID 2283011; active = hit-call score of the fitted dose curve at least 0.9, where 1 is the maximum). The gist of the method:
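HepG2 cells transiently transfected with GAL4-UAS reporter units and chimeric RORg-Gal4 construct; after 24 h chemical exposure, reporter mRNA measured by RT-PCR with fluorescent capillary electrophoresis, gain of signal fitted against DMSO.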

In assay [12] the target is human Retinoic Acid Receptor gamma (RARg), RARG (gene 5916) (UniProt P13631). The assay is described as follows: ATG_RARg_TRANS: Attagene TRANS-FACTORIAL HepG2 Assay for human Retinoic Acid Receptor gamma (RARg) (AID 2283009; active = hit-call score of the fitted dose curve at least 0.9, where 1 is the maximum). The gist of the method:
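Gain-of-signal relative to DMSO is reported from fluorescent capillary electrophoresis of RT-PCR reporter products. These came from HepG2 cells expressing transfected RARg-GAL4 chimeras with UAS reporters, harvested 24 h after dosing.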

Assay [13] deals with human RAR-related Orphan Receptor beta (RORb), RORB (gene 6096) (UniProt Q92753). Description: ATG_RORb_TRANS: Attagene TRANS-FACTORIAL HepG2 Assay for human RAR-related Orphan Receptor beta (RORb) (AID 2283010; active = hit-call score of the fitted dose curve at least 0.9, where 1 is the maximum). The gist of the method:
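Multiplexed transcription-factor reporter assay: HepG2 cells transiently carrying NR-Gal4/GAL4-UAS constructs, 24 h treatment, mRNA quantified by RT-PCR plus capillary electrophoresis fluorescence; activity scored as induction over DMSO.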

In assay [14] the target is human Retinoic Acid Receptor beta (RARb), RARB (gene 5915) (UniProt P10826). Description: ATG_RARb_TRANS: Attagene TRANS-FACTORIAL HepG2 Assay for human Retinoic Acid Receptor beta (AID 2283004; active = hit-call score of the fitted dose curve at least 0.9, where 1 is the maximum). The gist of the method:
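HepG2 cells were transiently transfected with GAL4-UAS reporter units that report activity of exogenous chimeric NR-Gal4 proteins, then exposed to compound for 24 h. Reporter mRNA was quantified by RT-PCR with capillary electrophoresis fluorescence, as gain of signal over DMSO.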

Records with an inconclusive call do not appear. Active and inactive are the calls of the source. Rule for the calls, unless noted: active = hit-call score of the fitted dose curve at least 0.9, where 1 is the maximum; inactive = score below 0.9.

Sequence of Peroxisome proliferator-activated receptor gamma (Homo sapiens) (P37231 whole entry, looked up, the tested form may be a part): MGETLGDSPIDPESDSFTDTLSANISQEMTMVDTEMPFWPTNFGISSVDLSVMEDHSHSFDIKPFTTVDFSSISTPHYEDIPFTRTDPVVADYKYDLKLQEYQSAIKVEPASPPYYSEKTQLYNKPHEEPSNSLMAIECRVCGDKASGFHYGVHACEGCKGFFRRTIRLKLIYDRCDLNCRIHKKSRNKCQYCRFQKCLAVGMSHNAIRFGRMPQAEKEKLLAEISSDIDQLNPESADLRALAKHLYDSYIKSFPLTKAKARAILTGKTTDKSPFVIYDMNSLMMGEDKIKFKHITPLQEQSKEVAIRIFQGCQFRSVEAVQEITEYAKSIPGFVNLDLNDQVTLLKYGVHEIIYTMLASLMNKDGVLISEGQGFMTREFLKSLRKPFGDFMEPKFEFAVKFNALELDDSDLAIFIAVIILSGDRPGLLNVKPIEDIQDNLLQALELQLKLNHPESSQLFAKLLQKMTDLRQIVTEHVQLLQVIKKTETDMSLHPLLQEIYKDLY
Sequence of Myc proto-oncogene protein (Homo sapiens) (P01106 whole entry, looked up): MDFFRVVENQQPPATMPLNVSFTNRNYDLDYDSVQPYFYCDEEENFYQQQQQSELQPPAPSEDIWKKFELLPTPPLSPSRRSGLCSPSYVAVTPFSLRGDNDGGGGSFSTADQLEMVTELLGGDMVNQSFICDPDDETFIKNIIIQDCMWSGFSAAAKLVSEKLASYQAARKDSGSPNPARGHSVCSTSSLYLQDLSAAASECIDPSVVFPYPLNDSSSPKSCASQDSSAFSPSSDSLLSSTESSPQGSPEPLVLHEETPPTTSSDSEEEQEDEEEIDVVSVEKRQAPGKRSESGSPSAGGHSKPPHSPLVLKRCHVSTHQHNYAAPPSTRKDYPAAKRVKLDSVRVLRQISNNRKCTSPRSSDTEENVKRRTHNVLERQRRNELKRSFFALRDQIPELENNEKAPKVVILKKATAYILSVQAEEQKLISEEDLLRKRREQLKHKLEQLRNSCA
Sequence of Nuclear receptor subfamily 1 group I member 2 (Homo sapiens) (O75469 whole entry, looked up, the tested form may be a part): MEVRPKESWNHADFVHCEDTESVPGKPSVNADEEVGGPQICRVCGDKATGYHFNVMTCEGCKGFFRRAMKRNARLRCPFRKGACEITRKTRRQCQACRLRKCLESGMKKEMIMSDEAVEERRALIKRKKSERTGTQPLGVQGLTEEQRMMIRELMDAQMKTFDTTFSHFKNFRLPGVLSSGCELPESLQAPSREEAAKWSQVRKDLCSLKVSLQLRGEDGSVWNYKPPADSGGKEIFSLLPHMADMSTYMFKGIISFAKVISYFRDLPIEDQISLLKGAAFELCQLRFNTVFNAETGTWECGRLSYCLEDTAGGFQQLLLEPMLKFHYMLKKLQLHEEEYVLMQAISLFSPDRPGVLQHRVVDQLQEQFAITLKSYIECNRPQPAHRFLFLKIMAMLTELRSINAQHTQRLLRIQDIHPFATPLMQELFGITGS
Sequence of human Peroxisome Proliferator-activated Receptor delta (PPARd), PPARD (gene 5467) (Q03181 whole entry, looked up, the tested form may be a part): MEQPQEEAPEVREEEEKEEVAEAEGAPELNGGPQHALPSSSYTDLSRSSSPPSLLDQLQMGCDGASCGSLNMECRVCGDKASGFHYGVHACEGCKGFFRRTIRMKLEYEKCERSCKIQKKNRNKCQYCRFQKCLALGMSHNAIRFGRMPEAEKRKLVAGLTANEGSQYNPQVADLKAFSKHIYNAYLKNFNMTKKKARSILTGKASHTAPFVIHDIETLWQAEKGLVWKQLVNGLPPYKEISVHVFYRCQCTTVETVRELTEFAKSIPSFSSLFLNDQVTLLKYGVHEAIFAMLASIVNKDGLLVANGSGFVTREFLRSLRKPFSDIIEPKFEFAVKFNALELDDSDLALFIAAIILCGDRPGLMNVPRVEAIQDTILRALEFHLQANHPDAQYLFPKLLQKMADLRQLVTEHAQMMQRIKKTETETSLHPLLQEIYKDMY
Sequence of Retinoic acid receptor alpha (Homo sapiens) (P10276 whole entry, looked up, the tested form may be a part): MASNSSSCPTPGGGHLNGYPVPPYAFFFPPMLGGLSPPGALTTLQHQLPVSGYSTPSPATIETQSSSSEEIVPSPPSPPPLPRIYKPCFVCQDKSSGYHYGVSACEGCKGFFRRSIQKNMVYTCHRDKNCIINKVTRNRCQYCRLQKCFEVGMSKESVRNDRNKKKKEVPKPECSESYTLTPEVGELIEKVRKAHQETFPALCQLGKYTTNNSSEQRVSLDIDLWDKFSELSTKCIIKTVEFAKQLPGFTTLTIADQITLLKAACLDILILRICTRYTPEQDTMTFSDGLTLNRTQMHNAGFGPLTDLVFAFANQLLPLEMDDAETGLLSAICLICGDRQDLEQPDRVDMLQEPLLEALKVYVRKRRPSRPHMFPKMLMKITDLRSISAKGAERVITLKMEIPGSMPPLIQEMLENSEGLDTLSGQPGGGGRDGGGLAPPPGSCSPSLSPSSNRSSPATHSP
Sequence of human Retinoic Acid Receptor gamma (RARg), RARG (gene 5916) (P13631 whole entry, looked up, the tested form may be a part): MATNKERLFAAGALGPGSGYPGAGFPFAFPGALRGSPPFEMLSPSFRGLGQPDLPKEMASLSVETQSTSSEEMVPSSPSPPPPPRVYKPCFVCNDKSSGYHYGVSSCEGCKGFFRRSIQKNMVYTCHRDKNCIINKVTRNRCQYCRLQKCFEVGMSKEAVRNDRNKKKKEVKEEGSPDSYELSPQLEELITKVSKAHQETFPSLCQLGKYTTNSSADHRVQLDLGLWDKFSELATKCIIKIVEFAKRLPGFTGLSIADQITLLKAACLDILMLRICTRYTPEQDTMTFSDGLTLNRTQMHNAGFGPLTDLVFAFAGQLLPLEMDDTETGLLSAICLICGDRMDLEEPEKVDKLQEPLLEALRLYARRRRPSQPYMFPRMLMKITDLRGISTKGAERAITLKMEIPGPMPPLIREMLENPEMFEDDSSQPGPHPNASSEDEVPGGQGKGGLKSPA
Sequence of human RAR-related Orphan Receptor beta (RORb), RORB (gene 6096) (Q92753 whole entry, looked up, the tested form may be a part): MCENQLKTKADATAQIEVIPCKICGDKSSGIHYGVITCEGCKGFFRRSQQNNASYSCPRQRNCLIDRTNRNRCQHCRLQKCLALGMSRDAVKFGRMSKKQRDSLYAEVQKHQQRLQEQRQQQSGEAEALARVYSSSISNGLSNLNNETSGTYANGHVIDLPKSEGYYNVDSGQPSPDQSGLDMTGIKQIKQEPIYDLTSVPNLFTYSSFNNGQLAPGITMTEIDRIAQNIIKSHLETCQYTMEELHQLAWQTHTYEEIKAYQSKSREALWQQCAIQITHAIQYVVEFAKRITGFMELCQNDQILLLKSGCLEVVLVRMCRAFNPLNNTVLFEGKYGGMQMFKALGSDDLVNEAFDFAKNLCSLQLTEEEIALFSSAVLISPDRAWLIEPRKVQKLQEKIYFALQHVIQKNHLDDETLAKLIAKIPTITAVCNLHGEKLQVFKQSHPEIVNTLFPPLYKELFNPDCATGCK
Sequence of Cellular tumor antigen p53 (Homo sapiens) (P04637 whole entry, looked up): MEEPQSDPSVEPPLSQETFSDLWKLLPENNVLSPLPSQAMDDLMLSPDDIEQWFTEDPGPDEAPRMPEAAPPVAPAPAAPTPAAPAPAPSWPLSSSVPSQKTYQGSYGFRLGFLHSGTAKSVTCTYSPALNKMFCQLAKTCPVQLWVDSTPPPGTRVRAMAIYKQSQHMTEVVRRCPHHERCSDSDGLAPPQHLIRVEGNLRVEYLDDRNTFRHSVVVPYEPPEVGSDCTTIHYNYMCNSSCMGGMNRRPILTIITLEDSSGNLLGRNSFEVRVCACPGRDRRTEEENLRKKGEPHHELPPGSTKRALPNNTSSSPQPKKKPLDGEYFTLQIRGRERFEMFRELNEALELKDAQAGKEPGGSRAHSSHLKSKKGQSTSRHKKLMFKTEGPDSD
Sequence of human RAR-related Orphan Receptor gamma (RORg), RORC (gene 6097) (P51449 whole entry, looked up, the tested form may be a part): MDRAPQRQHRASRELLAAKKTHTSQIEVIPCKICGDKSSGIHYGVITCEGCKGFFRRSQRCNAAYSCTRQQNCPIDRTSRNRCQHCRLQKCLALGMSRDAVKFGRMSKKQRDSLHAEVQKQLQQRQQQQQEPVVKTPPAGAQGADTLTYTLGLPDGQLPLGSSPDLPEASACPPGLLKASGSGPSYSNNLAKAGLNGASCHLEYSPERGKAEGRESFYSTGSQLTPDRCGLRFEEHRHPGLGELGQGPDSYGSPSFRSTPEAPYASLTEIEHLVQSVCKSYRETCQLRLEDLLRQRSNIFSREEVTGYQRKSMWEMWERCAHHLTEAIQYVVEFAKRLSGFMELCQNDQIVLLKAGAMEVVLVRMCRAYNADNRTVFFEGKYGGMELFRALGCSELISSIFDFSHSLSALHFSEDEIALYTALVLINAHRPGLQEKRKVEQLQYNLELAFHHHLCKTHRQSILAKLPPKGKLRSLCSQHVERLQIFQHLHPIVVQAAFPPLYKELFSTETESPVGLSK
Sequence of human Peroxisome Proliferator-activated Receptor alpha (PPARa), PPARA (gene 5465) (Q07869 whole entry, looked up, the tested form may be a part): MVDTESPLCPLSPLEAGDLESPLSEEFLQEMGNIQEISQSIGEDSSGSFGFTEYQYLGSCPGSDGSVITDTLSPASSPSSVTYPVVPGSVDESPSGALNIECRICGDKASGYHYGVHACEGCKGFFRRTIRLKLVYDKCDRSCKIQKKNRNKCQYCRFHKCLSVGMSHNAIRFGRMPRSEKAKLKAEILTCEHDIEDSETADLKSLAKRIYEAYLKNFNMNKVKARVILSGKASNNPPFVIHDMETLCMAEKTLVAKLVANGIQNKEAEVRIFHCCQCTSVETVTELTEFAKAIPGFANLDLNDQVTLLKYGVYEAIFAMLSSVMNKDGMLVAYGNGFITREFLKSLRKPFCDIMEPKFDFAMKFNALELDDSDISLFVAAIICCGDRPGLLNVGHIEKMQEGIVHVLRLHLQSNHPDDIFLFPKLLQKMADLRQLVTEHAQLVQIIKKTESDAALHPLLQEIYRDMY

On to `COc1cc(CCC(C)=O)ccc1O`, for which the compound was classed as inactive in [1], in [2], in assay [3], in [4], in [5] and in [6]. The result in assay [7], in assay [8] and in assay [9] was inactive.
For `Nc1ccc(Cl)c([N+](=O)[O-])c1`, the compound was classed as inactive in assay [1], in [2], in [3], in assay [4], in assay [5] and in assay [6]. The compound was classed as inactive in assay [8] and in assay [9].
The AC50 is the concentration at which the activity in the assay is half-maximal. As to `C/C=C(\C)C(=O)OCCc1ccccc1`, the compound was classed as inactive in assay [1], in assay [2], in assay [3], in [4], in [5] and in assay [10]. The result in assay [7], in assay [8] and in assay [11] was inactive. For the same compound, in assay [9], the AC50 was 25.1 µM (active).
With `CCCCCCOC(=O)C(C)C`, the compound was classed as inactive in assay [1], in assay [2], in assay [3], in [4], in [5] and in assay [6]. Further, the outcome in [8] and in [11] was inactive.
Regarding `CCOC(=O)c1ccc(N)cc1`, the outcome in assay [1], in assay [2], in assay [3], in assay [4], in assay [5] and in assay [6] was inactive. Further, the compound was called inactive in assay [8], in assay [9] and in [11].
As for `CC1C2CC(CC2C2CCCC(O)C2)C1(C)C` (stereo not given), the result in assay [1], in [2], in assay [3], in assay [4], in assay [5] and in [10] was inactive. In addition, the result in assay [8] and in [12] was inactive. Moreover, in assay [9], the AC50 is 14.3 µM (active).
Regarding `CC(=O)C(C)O` (stereo not given), the compound was classed as inactive in assay [1], in [2], in [3], in [4], in assay [5] and in assay [6]. Also, the compound was classed as inactive in assay [13].
Consider `N[C@@H](Cc1cc(I)c(Oc2cc(I)c(O)c(I)c2)c(I)c1)C(=O)O`, for which the call in assay [1], in [2], in assay [4], in assay [5], in [10] and in [13] was inactive. The AC50 in [3] is 36.5 µM (active); in assay [8], 6.06 µM (active); in [9], 3.79 µM (active).
`COc1ccc(N=Nc2cc(C)c(N=Nc3ccc(S(=O)(=O)O)cc3)cc2OC)cc1`: the result in assay [1], in [2], in assay [4], in assay [5], in assay [10] and in assay [9] was inactive. In addition, the call in assay [13] and in [11] was inactive. Also, the AC50 in assay [3] is 25.7 µM (active); in [8], 25.4 µM (active).
For `CC(=O)CC(=O)Nc1ccc(C)cc1C`, the compound was classed as inactive in [1], in assay [2], in [3], in [4], in assay [5] and in [9]. For the same compound, in assay [11], the outcome was inactive.
Take `CC(C)=CCCC(C)CCOC=O` (stereo not given): the compound was classed as inactive in assay [1], in [2], in assay [3], in [4], in assay [5] and in [8].
Take `CCC1(C)NC(=O)NC1=O` (stereo not given): the compound was classed as inactive in [1], in [2], in assay [3], in [4], in assay [5] and in assay [14]. Also, the call in assay [12] and in assay [13] was inactive.
For the compound `CC1CC(O)CC(C)(C)C1` (stereo not given), the outcome in [1], in assay [2], in assay [3], in [4], in assay [5] and in assay [14] was inactive. Further, the call in assay [7], in assay [9], in [12] and in assay [13] was inactive.

Values taken from PubChem BioAssay (EPA / NIEHS).
